The list is not random: actives were taken first. Their share in the collection is about 11%.
AMA1 RON2 block = inhibitors of Plasmodium falciparum AMA1-RON2 interaction; AlphaScreen AMA1-biotinylated RON2 peptide binding; Potency, µM (series often up to 58.2 µM), without a hit: at the highest dose activity change, negative = inhibition, most hits filed as inhibitors; actives 0.2% (n = 360,000);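 further: 0% = vehicle wells and -100% = peptide control; nearly all actives have a fitted effect of over 45% in size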
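AMA1 (3D7) with his tag at 25 nM final met compounds first, then biotinylated RON2 peptide at 25 nM; detection used donor plus acceptor beads, 10 µg/mL apiece, read by AlphaScreen after 30 min at room temperature.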
NS1 function inh = blocks influenza NS1 protein function; Potency, µM (doses to about 46.1 µM), for the others: at the top dose activity, positive = more growth; actives 0.4% (n = 270,000); AID 2326; calls by dose curve; further: actives are rising curves; nearly all actives have a fitted effect of over 50% in size
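In this qHTS, NS1 from influenza A is expressed in budding yeast, where it slows growth. Cells are switched from glucose to 2% galactose medium (pH 6.0, -URA), treated with compound, and growth recovery is read at OD600.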
Pf growth 96h = P. falciparum growth inhibition at 96 hours. P. falciparum luciferase reporter growth, 96 h. Potency, µM (highest dose often 28.7 µM), inactives show at the top dose activity change, negative = inhibition, usual class: inhibitors. actives 6.9% (n = 320,000); further: on the % scale 0 is the no-effect control and ±100 the full control effect
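P. falciparum expressing integrated firefly luciferase, in erythrocytes at 2% hematocrit, 0.05% parasitemia, incubated with compounds 96 h at 37 C, 5% CO2. Growth inhibition read as loss of luminescence; two-generation exposure targets delayed-death apicoplast inhibitors.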
Sm TGR block = inhibitors of Schistosoma mansoni thioredoxin glutathione reductase. Q962Y6. purified TGR, DTNB reduction, TNB absorbance 405 nm. Potency, µM (highest dose often 114 µM), inactives show at the highest dose activity change, negative = inhibition, usual class: inhibitors. actives 3% (n = 360,000). AID 485364; further: on the % scale 0 is the no-effect control and ±100 the full control effect; nearly all actives have a fitted effect of over 60% in size
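First, TGR (20 nM dispensed) and NADPH were mixed with compound. Second, a 15 min room-temperature incubation followed. Third, further NADPH and then DTNB were added to start the reaction. Finally, TNB absorbance was monitored kinetically.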
Pf growth 48h = inhibits P. falciparum growth in the first generation, 48 h; Potency, µM (top dose mostly 28.7 µM), for inactives: top-dose activity change, negative = inhibition, actives largely listed as inhibitors; actives 5.9% (n = 310,000); P. falciparum luciferase growth in erythrocytes, 48 h; AID 504832; further: on the % scale 0 is the no-effect control and ±100 the full control effect
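Parasite viability was followed by luminescence of a genomically integrated firefly luciferase. Cultures held 0.1% parasitemia at 2% hematocrit (final), incubated under 5% CO2 at 37 C.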
Active calls of the source: *; ? = inconclusive; . = no result shown; ! = not confirmed by another sample; [ ] = dose if it differs, or a comment. Unless noted, the call rests on the fitted dose curve; in most records, active means well fitted curve in the direction sought with a large enough effect; inconclusive means small, poorly fitted or top-dose-only effect, or another doubt; inactive means no such curve, though single readings can be large; an effect the other way counts as inactive or inconclusive. Potency means the concentration at half of the fitted maximal effect.

SMILES	AMA1 RON2 block	NS1 function inh	Pf growth 96h	Sm TGR block	Pf growth 48h
Cc1nn(C)c(C)c1S(=O)(=O)N1CCCC(C(=O)NCCc2ccc(Cl)cc2)C1 (stereo unspecified)	14%	-6%	?	0%	-7%
Cc1sc(NC(=O)c2ccccc2)c(C#N)c1-c1ccccc1	-4%	12%	4.1µM*	-3%	104%
CCCCCc1cc(OC)cc2c1C(=O)OC(C)(C)O2	43%	.	.	.	.
Cc1cccc(C(=O)N2CCN(Cc3nc4sc5c(c4c(=O)[nH]3)CCCC5)CC2)c1	4%	3%	?	2%	?
CCN(C)C(=O)Oc1cccc([C@H](C)N(C)C)c1	.	.	-2%	.	-3%
CC(=O)Nc1ccc(NC(=O)C2C3C=CC(C3)C2C(=O)O)cc1 (stereo unspecified)	12%	4%	1.7µM*	5%	6%
Cc1ccc(Nc2ncc(C(=O)Nc3ccc(F)cc3F)c3ccccc23)cc1Cl	.	.	.	-1%	.
CCOc1ccc2nc(N(CCCN(C)C)C(=O)c3ccc(S(=O)(=O)N4CCc5ccccc5C4)cc3)sc2c1	0%	-24%	?	0%	?
O=C(NCc1ccco1)c1cnn2c(C(F)(F)F)cc(-c3ccccc3)nc12	-4%	-2%	-10%	?	13µM*
CCCN(Cc1cc2cc(OC)ccc2[nH]c1=O)C(=O)c1ccco1	0%	-4%	14%	40µM*	4%
Nc1nnc(CC(=O)N/N=C\c2ccc(-c3cccc(Cl)c3)o2)s1	83%	6%	4%	-5%	-6%
COc1ccc(CCCNC(=O)C2(C)Cc3c(-c4ccc(NC(C)=O)cc4)ccnc3O2)cc1 (stereo unspecified)	-7%	.	.	.	.
Cc1cc(C)cc(NC(=O)CSc2nnc(-c3ccc(S(=O)(=O)N4CCCC4)cc3)o2)c1	47%	-1%	5.2µM*	4%	?
COc1ccc(-n2c(SCC(=O)Nc3nccs3)nnc2-c2ccoc2C)cc1	12%	-2%	?	-16%	.
CCCCNc1c(-c2ccc(SC3CCCCC3)c(OC)c2)nc2ccc(Cl)cn12	0%	.	2.1µM*	0%	8.3µM*
CCc1cc2c3c([nH]c2cc1S(=O)(=O)N1CCC2(CC1)OCCO2)CCCC3=O	-3%	3%	?	-2%	?
COc1ccc(-c2nn(C)c3sc(C(=O)NCCN(C)C)cc23)cc1OC	-5%	1%	56%	7%	0%
COc1ccc(C(=O)Nc2cc(Cl)ccc2OC(=O)c2ccc(OC)cc2)cc1	3%	-5%	-85%	0%	-64%
COc1ccc(CC(=O)Nc2cc(-c3cn4cccnc4n3)ccc2OC)cc1	.	.	.	-2%	.
COc1ccc(-c2nn(-c3ccccc3)cc2C(=O)NCC(c2cccs2)N2CCOCC2)cc1 (stereo unspecified)	-21%	.	?	8%	13µM*
CCOc1cc(-c2ccc(OC(=O)c3ccccc3F)cc2)cc(=O)c2c(C)oc(C)c12	.	.	.	-15%	.
Fc1ccc(Nc2nc(N3CCOCC3)nc(N3CCOCC3)n2)cc1Cl	-14%	9%	13µM*	7%	?
CCC(C)N=CC1=C(O)CC(c2ccccc2)CC1=O (stereo unspecified)	-11%	-15%	?	0%	.
Cc1cc(=O)[nH]c(N/N=C2/CCCC/C2=C\c2ccccc2)n1	109%	-8%	?	22µM*	?
CC(C)CCNc1ncnc2c1nnn2Cc1ccccc1	-10%	4%	10µM*	-23%	-3%
SMILES	AMA1 RON2 block	NS1 function inh	Pf growth 96h	Sm TGR block	Pf growth 48h
COC(=O)C(NC(=O)CCc1c(C)nc2ncnn2c1C)C(C)C (stereo unspecified)	0%	-4%	13µM*	15%	65%
C=CCn1c(OCc2ccccc2)n[nH]c1=S	67%	1%	?	-18%	0%[0.00184 µM]
Cc1ccc(CNC(=O)c2ccc(N3CCC4(CC3)CC(c3ccccc3)=NO4)c(N)c2)cc1	3%	20%	33%	4%	-13%
C=CCOC(=O)C1=C(C)NC(SCC(=O)N(CC)CC)=C(C#N)C1c1ccco1 (stereo unspecified)	7%	-13%	.	-21%	13µM*
O=C(NCc1ccc(F)cc1)C1CCN(S(=O)(=O)c2ccc(Cl)cc2)CC1	12%	-8%	-23%	4%	3.7µM*
O=C(CNC(=O)c1ccc(Br)o1)Nc1ncccc1O	8%	.	-1%	45µM*	13%
CC(C)(C)NC(=O)NC(=O)COC(=O)c1cccc(OC(F)F)c1	-4%	21%	-6%	5%	2%
COc1ccccc1CNC(=O)COC(=O)c1cc(C)nc2ccccc12	3%	.	.	.	.
CCCCN(CCCC)CCNC(=O)c1cn(C)c2ccc(S(=O)(=O)N3CCOCC3)cc2c1=O	.	.	.	8%	.
COc1cc(C(=O)Nc2cc(C)c(O)c(-c3nc4cc(Cl)ccc4o3)c2)cc(OC)c1OC	.	.	.	10%	.
COc1ccc(CNC(=O)C2(C)Cc3c(-c4ccc5c(c4)OCO5)ccnc3O2)cc1OC (stereo unspecified)	-13%	.	.	.	.
O=C(NC1CCCCC1)C(c1ccc2ncccc2c1)N(Cc1ccco1)C(=O)c1ccc2c(c1)OCCO2 (stereo unspecified)	-9%	-12%	2.6µM*	0%	5.2µM*
COc1ccccc1CC(=O)Nc1cccc(C(=O)NN2C(=O)c3ccccc3C2=O)c1	12%	-1%	9.3µM*	2%	-2%
O=C(Cn1cnc2ccccc2c1=O)NNC(=O)c1ccccc1	56%	2%	-1%	7%	20%
CCC(CC)NC(=O)CON=C1c2ccccc2-c2ccccc21	0%	0%	13µM*	4%	13µM*
c1cncc(C(c2nnnn2C2CCCC2)N2CCCC2)c1 (stereo unspecified)	4%	-6%	9.3µM*	-36%	-26%
CCc1ccc(OCC(=O)NC2CC(C)(C)NC(C)(C)C2)cc1	0%	0%	6.6µM*	-2%	?
CCn1c(=O)c2sccc2n2c(CCCC(=O)Nc3ccc(OC)c(OC)c3)nnc12	.	.	.	1%	.
CC(=O)Oc1ccccc1C(=O)O	-26%	6%	2%	.	-1%
O=C(CN1C(=O)/C(=C/c2ccco2)SC1=S)Nc1ccc(O)c(C(=O)O)c1	1%	8%	15µM*	14µM*	11%
CCCCOc1ccc(Cc2cnc(N)nc2N)cc1	-4%	-2%	?	-9%	?
